# Results filed as inconclusive are left out. Active and inactive are the calls of the source. Cut-off read from the data, not from the text of the source, unless noted: active = percent of DMSO control GFP below about 86%; inactive = the rest, inconclusive results apart.
# Tests used:
# [1] = yeast TOR pathway RPL19A-GFP modulators, primary screen, cell-based, S. cerevisiae, multiplex flow cytometry (AID 1862);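 note: lower values mimic rapamycin by blocking the RPL19A rise seen in DMSO cells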; conditions: S. cerevisiae RPL19A-GFP strain, flow cytometry fluorescence, 3 h; at 10 µM; stronger effect = lower value
# [2] = modulators of MEP2-GFP levels in yeast, primary screen, S. cerevisiae, multiplex flow cytometry (AID 1867;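 active = GFP response, as percent of the DMSO control, above the screen-wide mean plus 3 SD, about 139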;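 note: median GFP channel fluorescence of barcode-gated MEP2-GFP cells measured by flow cytometry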); conditions: S. cerevisiae MEP2-GFP strain, 3 h, at 10 µM, stronger effect = higher value, 100% means same as DMSO wells
# [3] = modulators of CIT2-GFP expression in yeast, primary screen, S. cerevisiae, GFP fusion, multiplex flow cytometry (AID 1870;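 active = percent response above a set limit, the screen-wide mean plus 3 SD, cut at about 130% in these data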;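 note: barcoded CIT2-GFP strain pooled with four other GFP strains with rapamycin as positive control; median GFP fluorescence per well over plate mean of DMSO wells so 100% = DMSO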); conditions: 3 h, at 10 µM, stronger effect = higher value
# [4] = modulators of LAP4-GFP expression in yeast, primary screen, S. cerevisiae, multiplex flow cytometry (AID 1873;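 active = GFP signal, as percent of the solvent control, above the screen mean plus 3 SD, about 149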); conditions: 3 h, at 10 µM, stronger effect = higher value
# [5] = modulators of AGP1-GFP expression in yeast TOR pathway, primary screen, cell-based, multiplex flow cytometry, S. cerevisiae (AID 1887;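 active = GFP signal above the screen-wide mean plus 3 SD, that is over about 124.5% of the solvent control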;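 note: AGP1-GFP fusion strain of S. cerevisiae within a five-strain barcoded multiplex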); conditions: 3 h, at 10 µM, stronger effect = higher value
# [6] = inhibitors of CD8+ T cell-vesicle binding, pilot screen, LFA-1/ICAM-1 modulator project, MLPCN validation set, flow cytometry (AID 2523;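 active = response below a set limit, under 55% cells CD8-positive and vesicle-bound, and CD8 cells' 90th-percentile brightness under 279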;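 for vesicle binding response: mean PE anti-B7-1 fluorescence of CD8+ cells relative to row control; 100% = QL9-loaded vesicles with DMSO vehicle in the same plate row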); conditions: 2C mouse CD8+ T cells, at 7 µM, stronger effect = lower value; double positive events: measured here: CD8+/vesicle+ event percentage
# [7] = target: Integrin beta-1 (Homo sapiens) + Integrin alpha-4 (Homo sapiens) (UniProt P13612+P05556); test: inhibition of HUTS-21 binding to VLA-4, pilot screen, VLA-4 allosteric modulator project, U937 cells, HUTS-21 mAb, flow cytometry, validation set (AID 2674;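 active = inhibition above 50%, about 3 SD of the validation set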;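 note: antibody binding induced by the VLA-4 ligand LDV present at three times its Kd; 0% = LDV ligand with antibody and no compound and 100% = antibody without LDV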); conditions: HUTS-21 LIBS mAb binding, at 6.7 µM, stronger effect = higher value, binding induced by LDV ligand
# Integrin beta-1 (Homo sapiens) + Integrin alpha-4 (Homo sapiens), sequence (P05556 whole entry, looked up): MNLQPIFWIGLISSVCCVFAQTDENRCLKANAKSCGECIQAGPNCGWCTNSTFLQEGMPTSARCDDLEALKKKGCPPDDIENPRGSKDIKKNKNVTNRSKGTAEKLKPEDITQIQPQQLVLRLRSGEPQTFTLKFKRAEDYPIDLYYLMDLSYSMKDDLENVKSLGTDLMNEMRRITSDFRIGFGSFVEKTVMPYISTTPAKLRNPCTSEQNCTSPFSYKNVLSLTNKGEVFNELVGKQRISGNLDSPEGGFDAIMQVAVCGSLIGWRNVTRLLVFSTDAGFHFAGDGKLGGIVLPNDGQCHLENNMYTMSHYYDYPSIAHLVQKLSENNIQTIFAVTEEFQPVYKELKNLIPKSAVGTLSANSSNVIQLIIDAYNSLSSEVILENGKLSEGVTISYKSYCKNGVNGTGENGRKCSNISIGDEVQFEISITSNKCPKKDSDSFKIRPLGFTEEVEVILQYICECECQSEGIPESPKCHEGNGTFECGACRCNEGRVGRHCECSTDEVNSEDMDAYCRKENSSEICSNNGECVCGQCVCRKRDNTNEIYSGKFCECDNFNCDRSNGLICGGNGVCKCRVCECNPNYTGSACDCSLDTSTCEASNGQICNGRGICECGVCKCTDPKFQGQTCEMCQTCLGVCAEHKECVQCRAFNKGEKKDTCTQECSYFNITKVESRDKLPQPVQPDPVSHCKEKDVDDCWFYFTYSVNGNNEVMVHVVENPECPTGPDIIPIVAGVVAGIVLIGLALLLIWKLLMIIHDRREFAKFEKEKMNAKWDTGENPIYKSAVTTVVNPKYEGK
# Integrin beta-1 (Homo sapiens) + Integrin alpha-4 (Homo sapiens), sequence (P13612 whole entry, looked up): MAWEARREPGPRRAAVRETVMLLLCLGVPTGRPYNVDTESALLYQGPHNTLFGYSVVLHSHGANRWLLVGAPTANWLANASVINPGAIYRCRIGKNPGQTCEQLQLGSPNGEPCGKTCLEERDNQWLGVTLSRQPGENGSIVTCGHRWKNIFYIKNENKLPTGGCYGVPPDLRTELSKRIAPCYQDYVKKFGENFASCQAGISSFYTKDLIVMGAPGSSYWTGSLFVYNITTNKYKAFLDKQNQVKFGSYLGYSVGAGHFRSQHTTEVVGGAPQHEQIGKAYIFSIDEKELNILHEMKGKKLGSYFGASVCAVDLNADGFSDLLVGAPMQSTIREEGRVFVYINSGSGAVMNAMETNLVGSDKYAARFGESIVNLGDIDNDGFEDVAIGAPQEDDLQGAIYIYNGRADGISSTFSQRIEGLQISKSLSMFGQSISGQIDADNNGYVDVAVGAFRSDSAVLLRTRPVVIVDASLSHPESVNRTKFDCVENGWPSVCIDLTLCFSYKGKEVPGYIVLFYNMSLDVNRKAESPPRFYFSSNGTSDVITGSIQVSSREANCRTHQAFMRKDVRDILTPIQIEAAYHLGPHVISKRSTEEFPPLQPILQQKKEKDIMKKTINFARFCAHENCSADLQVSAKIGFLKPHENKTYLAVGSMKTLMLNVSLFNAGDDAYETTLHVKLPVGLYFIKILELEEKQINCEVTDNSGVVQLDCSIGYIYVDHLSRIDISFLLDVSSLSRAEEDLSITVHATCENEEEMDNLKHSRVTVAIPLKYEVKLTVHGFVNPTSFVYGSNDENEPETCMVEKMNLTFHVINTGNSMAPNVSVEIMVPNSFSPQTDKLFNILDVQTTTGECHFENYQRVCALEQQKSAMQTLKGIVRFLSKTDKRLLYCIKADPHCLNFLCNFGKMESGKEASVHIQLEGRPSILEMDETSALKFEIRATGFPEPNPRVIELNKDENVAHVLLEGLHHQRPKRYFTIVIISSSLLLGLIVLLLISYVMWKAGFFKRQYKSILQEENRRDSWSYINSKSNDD
# [8] = superoxide lowering in aged yeast cells, pilot screen, validation compound set (AID 2706;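 active = superoxide response below 65% of plate, a cut near 3 SD across the whole screen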;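 note: yeast exposed to compound for one week at 30 degrees C before staining; 100% = mean of all compound wells on the same plate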); conditions: S. cerevisiae aging, superoxide DHE fluorescence; at 10 µM; stronger effect = lower value
# [9] = target: Beta-adrenergic receptor kinase 1 (Homo sapiens) (UniProt P25098); test: GRK2 binders displacing RNA aptamer, biochemical, validation, human GRK2, bead flow cytometry (AID 488806;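 active = aptamer binding inhibition above 30%, about 3 SD of noise from non-fluorescent compounds; inactive = inhibition at or below 30%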); conditions: bead-bound GRK2, FAM-aptamer displacement, at 10 µM, stronger effect = higher value
# Beta-adrenergic receptor kinase 1 (Homo sapiens), sequence (P25098 whole entry, looked up): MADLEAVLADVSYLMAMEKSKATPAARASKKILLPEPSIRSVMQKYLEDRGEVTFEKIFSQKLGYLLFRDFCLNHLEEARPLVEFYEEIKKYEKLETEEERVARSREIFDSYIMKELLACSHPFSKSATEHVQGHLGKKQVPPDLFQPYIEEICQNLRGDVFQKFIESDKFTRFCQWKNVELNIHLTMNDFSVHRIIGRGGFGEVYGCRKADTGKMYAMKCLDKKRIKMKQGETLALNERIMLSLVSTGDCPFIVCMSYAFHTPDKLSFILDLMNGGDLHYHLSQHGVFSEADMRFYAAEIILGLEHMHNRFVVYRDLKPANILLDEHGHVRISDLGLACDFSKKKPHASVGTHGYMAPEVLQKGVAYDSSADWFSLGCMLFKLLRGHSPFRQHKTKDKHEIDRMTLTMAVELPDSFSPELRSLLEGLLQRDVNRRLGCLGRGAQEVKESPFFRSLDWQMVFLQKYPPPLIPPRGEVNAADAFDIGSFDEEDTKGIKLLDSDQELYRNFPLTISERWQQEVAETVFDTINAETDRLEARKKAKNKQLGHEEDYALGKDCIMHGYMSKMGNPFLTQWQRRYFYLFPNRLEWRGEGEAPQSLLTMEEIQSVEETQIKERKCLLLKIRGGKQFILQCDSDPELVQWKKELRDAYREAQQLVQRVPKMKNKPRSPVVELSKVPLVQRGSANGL
# [10] = target: Beta-2 adrenergic receptor (Homo sapiens) (UniProt P07550); test: beta2AR agonists driving receptor internalization, pilot screen, cell-based, FAP fluorogen, flow cytometry, validation set (AID 504459;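 active = percent response above 42, roughly 3 SD of non-fluorescent test compounds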;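 note: agonist-driven loss of surface beta2AR via internalization measured by FAP dye flow cytometry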); conditions: Am2.2-beta2AR cells, FAP surface receptor flow cytometry; at 10 µM; stronger effect = higher value
# Beta-2 adrenergic receptor (Homo sapiens), sequence (P07550 whole entry, looked up): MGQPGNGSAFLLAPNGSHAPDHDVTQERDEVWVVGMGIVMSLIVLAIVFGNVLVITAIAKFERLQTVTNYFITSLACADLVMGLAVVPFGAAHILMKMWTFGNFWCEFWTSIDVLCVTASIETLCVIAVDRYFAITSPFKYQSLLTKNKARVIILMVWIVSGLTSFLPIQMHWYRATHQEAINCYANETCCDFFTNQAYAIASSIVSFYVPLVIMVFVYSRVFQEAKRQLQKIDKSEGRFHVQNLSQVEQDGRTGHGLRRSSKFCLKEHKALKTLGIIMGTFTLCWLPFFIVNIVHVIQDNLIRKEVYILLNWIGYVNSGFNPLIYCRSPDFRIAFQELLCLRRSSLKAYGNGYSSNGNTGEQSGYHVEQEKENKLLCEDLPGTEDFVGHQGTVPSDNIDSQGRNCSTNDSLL
# [11] = target: AP-2 complex subunit beta (Homo sapiens) (UniProt P63010); test: inhibitors of arrestin peptide binding to AP2, pilot screen, biochemical, validation set, GST-AP2 beads, flow cytometry (AID 504541;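 active = inhibition above 54%, about 3 SD of non-fluorescent compounds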;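 note: AP2 carries R879A mutation and is captured from E. coli lysate; bead-bound FITC arrestin peptide fluorescence measuring arrestin peptide binding to AP2; 0% = DMSO wells and 100% = excess unlabeled arrestin peptide control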); conditions: FITC arrestin peptide, at 10 µM, stronger effect = higher value, AP2 beta2 appendage fragment, R879A mutant
# AP-2 complex subunit beta (Homo sapiens), sequence (P63010 whole entry, looked up, the tested form may be a part, one chain of several): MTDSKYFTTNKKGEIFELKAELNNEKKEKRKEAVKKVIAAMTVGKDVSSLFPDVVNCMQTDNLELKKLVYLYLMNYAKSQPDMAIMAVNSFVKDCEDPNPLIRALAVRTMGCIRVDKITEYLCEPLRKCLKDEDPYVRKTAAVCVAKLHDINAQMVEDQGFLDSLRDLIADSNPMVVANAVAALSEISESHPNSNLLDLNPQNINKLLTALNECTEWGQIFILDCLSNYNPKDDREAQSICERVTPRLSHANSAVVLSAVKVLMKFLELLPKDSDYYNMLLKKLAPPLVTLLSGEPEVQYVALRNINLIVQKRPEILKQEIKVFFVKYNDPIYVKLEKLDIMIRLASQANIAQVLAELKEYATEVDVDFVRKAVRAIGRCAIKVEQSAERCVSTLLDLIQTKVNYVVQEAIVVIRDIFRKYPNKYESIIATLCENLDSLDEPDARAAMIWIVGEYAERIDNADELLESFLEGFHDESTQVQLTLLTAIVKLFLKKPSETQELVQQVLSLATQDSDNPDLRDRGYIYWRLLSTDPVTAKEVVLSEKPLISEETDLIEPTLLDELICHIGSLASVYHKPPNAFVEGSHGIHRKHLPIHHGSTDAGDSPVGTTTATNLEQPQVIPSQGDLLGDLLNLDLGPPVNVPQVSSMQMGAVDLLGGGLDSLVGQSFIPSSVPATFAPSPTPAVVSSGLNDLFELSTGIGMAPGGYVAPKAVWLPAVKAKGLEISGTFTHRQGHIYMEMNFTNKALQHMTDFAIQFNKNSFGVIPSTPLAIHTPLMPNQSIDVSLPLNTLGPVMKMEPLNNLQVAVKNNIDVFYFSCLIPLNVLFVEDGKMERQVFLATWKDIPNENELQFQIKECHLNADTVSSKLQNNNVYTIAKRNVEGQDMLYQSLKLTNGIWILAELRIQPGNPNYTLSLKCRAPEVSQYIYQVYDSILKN
# [12] = yeast V-ATPase proton transport modulators, S. cerevisiae, pHLuorin, HTS validation (AID 504600; in the data active = response above about 15%;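 note: plate controls were DMSO for no effect and reference compound for full effect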); conditions: S. cerevisiae pHLuorin cytosolic pH, at 10 µM, stronger effect = higher value
# [13] = test system: anti-desmoglein-3 scFv antibody binding to human DSG3; test: inhibitors of anti-DSG3 scFv binding to DSG3, pilot screen, biochemical, validation compound set, bead-based, flow cytometry (AID 588368;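 active = binding below the plate cutoff, the plate median minus 3 SD, with a reading above zero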;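 note: signal is the median channel fluorescence of bead-bound GFP antibody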); conditions: Protein G beads, DSG3-Fc, scFv-GFP binding, at 10 µM, stronger effect = lower value
# [14] = inhibitors of fungal efflux pumps CDR1, CDR2, MDR1, pilot screen, validation compound set, multiplex, phenotypic (AID 588506;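 active = efflux inhibition above 0.42, the validation set average plus 4 SD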;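 note: Nile Red retained in cells so higher fluorescence means more efflux inhibition; 0 = negative control wells and 1 = enniatin B 25 µM full block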); conditions: S. cerevisiae pump-expressing triplex, Nile Red efflux flow cytometry; at 10 µM; stronger effect = higher value; the pumps come from Candida albicans
# [15] = target: ATP-binding cassette sub-family B member 6 (Homo sapiens) (UniProt Q9NP58); test: ABCB6 transporter inhibitors, pilot screen, K562-ABCB6 cells, flow cytometry, validation set (AID 588550;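 active = inhibition above the screen-wide mean plus 3 SD, about 51%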;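 note: 0% = DMSO wells and 100% = benzethonium chloride 70 µM positive control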); conditions: K562-ABCB6 porphyrin accumulation, 1 h, at 10 µM, stronger effect = higher value
# ATP-binding cassette sub-family B member 6 (Homo sapiens), sequence (Q9NP58 whole entry, looked up): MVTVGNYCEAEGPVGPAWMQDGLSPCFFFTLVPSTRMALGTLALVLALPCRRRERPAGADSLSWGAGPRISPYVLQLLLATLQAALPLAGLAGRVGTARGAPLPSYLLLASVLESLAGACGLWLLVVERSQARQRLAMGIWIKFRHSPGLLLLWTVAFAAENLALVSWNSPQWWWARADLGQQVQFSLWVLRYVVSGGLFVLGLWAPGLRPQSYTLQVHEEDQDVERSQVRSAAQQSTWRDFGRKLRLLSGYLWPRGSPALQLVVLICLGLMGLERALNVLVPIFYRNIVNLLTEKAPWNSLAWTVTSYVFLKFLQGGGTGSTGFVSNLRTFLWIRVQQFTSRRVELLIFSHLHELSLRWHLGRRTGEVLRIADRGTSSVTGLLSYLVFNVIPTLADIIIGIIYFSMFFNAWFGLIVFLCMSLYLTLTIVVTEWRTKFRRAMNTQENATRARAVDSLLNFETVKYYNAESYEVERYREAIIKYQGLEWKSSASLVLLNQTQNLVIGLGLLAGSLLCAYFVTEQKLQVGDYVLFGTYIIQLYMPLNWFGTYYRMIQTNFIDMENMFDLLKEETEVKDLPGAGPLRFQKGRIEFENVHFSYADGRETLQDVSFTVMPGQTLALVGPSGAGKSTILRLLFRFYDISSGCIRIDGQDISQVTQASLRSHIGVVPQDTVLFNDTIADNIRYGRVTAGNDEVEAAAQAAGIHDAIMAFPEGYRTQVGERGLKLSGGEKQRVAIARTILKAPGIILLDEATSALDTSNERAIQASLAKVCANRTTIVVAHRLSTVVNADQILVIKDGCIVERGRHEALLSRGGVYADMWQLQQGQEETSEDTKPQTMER
# [16] = promoters of myeloid differentiation in arrested cells, primary screen, cell-based, GFP/MAC1 double positive, flow cytometry, validation set (AID 588685;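 active = differentiation response of at least 50%, scaled between solvent and reference control, from cells with both markers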;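 note: compound exposure lasts four days before antibody staining and flow analysis; 0% = DMSO wells and 100% = 5 µM fulvestrant positive control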); conditions: ER-HoxA9 marrow cells, stronger effect = higher value, normalized: vehicle 0, fulvestrant 100
Structure (SMILES),percent of DMSO control GFP [1],GFP response vs DMSO [2],percent response of DMSO control [3],GFP response vs DMSO [4],"GFP response, % of DMSO [5]",double positive events [6] [%],vesicle binding response [6],inhibition [7],superoxide response (% of plate) [8],aptamer binding inhibition [9],response [10],inhibition [11],response [12],binding (% of control) [13],efflux inhibition (fraction of control) [14],inhibition [15],differentiation response [16]
O=C(CCCn1c(=O)oc2ccccc21)N1CCN(c2ccc(F)cc2)CC1,101% (inactive),93% (inactive),103% (inactive),77.7% (inactive),91.4% (inactive),46.7,9.2% (active),-1.79% (inactive),111% (inactive),1% (inactive),10.4% (inactive),-3.97% (inactive),1.31% (inactive),102% (inactive),0.15 (inactive),9% (inactive),-26.4% (inactive)
COc1ccc(-c2nc(NC(C)=O)sc2-c2ccc(OC)cc2)cc1,104% (inactive),101% (inactive),99.7% (inactive),92.6% (inactive),90.9% (inactive),65.9,232% (inactive),-2.43% (inactive),104% (inactive),2% (inactive),-22.1% (inactive),-11.5% (inactive),0.09% (inactive),102% (inactive),-0.29 (inactive),0% (inactive),14.4% (inactive)
COc1ccc(C(=O)Nc2cccc3cccnc23)cc1OC,102% (inactive),105% (inactive),105% (inactive),119% (inactive),96.3% (inactive),49.8,156% (inactive),-18.5% (inactive),103% (inactive),-4% (inactive),10.2% (inactive),-6.27% (inactive),-0.52% (inactive),103% (inactive),-0.33 (inactive),0% (inactive),-17.7% (inactive)
Cc1coc2cc3oc(=O)c(CCC(=O)O)c(C)c3cc12,95.4% (inactive),101% (inactive),92% (inactive),147% (inactive),86.8% (inactive),58.9,223% (inactive),-11.3% (inactive),109% (inactive),1% (inactive),-0.85% (inactive),20.5% (inactive),-3.3% (inactive),106% (inactive),-0.17 (inactive),6% (inactive),-2.4% (inactive)
COc1ccc2c(CC(=O)NCC3CCC(C(=O)O)CC3)cc(=O)oc2c1 (stereo not drawn),101% (inactive),103% (inactive),105% (inactive),101% (inactive),107% (inactive),59.6,116% (inactive),-9.13% (inactive),111% (inactive),-2% (inactive),-4.55% (inactive),-1.68% (inactive),7.23% (inactive),102% (inactive),0.04 (inactive),-1% (inactive),4.2% (inactive)
CC1=C(C)C(=O)C(CCCCC#CCCCC#CCO)=C(C)C1=O,99.3% (inactive),99.6% (inactive),99.6% (inactive),108% (inactive),107% (inactive),62.8,137% (inactive),20.2% (inactive),77.4% (inactive),4% (inactive),-12.4% (inactive),-0.87% (inactive),1.96% (inactive),103% (inactive),-0.13 (inactive),-1% (inactive),5.85% (inactive)
Nc1cnn(C2OC(CO)C(O)C2O)c(=O)n1 (stereo not drawn),102% (inactive),108% (inactive),100% (inactive),102% (inactive),99.4% (inactive),63.4,463% (inactive),-13.9% (inactive),99.1% (inactive),3% (inactive),-1.33% (inactive),1.7% (inactive),0.15% (inactive),97.7% (inactive),0.11 (inactive),0% (inactive),-8.55% (inactive)
Cc1onc(-c2c(Cl)cccc2Cl)c1C(=O)NC1C(=O)N2C1SC(C)(C)C2C(=O)O (stereo not drawn),99.7% (inactive),103% (inactive),100% (inactive),117% (inactive),113% (inactive),59.6,207% (inactive),-6.23% (inactive),83.9% (inactive),0% (inactive),-26.4% (inactive),5.02% (inactive),-4.49% (inactive),103% (inactive),0 (inactive),3% (inactive),-12.9% (inactive)
CC(C)COCC(CN(Cc1ccccc1)c1ccccc1)N1CCCC1 (stereo not drawn),93.5% (inactive),121% (inactive),104% (inactive),74.3% (inactive),91.9% (inactive),61.3,119% (inactive),1.61% (inactive),116% (inactive),-2% (inactive),8.3% (inactive),-11.8% (inactive),0.91% (inactive),113% (inactive),0.16 (inactive),8% (inactive),-0.82% (inactive)
